The campaign covered roughly 48,000 compounds. About 13,000 (27%) showed an effect of 50% or more. The list shows a part of the results.
System: Wolbachia pipientis
Test: Anti-Wolbachia Cell-Based Screen
Assay type: functional
Design: scale not given: in the data most compounds retested in dose-response had high values
Details: 5 µM

Q: With `CN(Cc1ccco1)[C@@H]1CN(C(=O)c2ccnnc2)[C@@H]2CCCO[C@H]12.O=C(O)C(F)(F)F` as the compound, how does the “Percent Effect” value read?
A: 0.1298%

Q: How did the “Percent Effect” value turn out when `O=C(Cn1ccc2ccc(Br)cc21)NC[C@@H]1CCCN2CCCC[C@H]12` was run?
A: 19.6%

Q: For `Cc1nc2ccccc2n1Cc1cc(C(=O)N2C[C@@H](C)O[C@@H](C)C2)no1`, which “Percent Effect” value is on record?
A: -14.98%

Q: How did the “Percent Effect” value turn out when `CC(=O)N1CCC(c2nnc3ccc(C(=O)NC(C)C)cn23)C1` (configuration not stated) was run?
A: 15.69%

Q: How did the “Percent Effect” value turn out when `Cc1oc(-c2ccco2)nc1CC(=O)N1CCC(C(O)C(F)(F)F)CC1` (configuration not stated) was run?
A: 3.492%

Q: With `COc1ccc(-n2ccc(C(=O)NCCN3CCCCC3)n2)cc1` as the compound, how does the “Percent Effect” value read?
A: 102.6%

Q: How did the “Percent Effect” value turn out when `CCCN1CCC(Cc2noc(-c3[nH]cnc3C)n2)CC1` was run?
A: 95.32%

Q: With `Cc1nn(CCC(=O)NC(C(=O)O)c2c(C)n[nH]c2C)c(C)c1C` (configuration not stated) as the compound, how does the “Percent Effect” value read?
A: 9.182%

Q: With `CN(CCCO)c1nc(-c2ccc(C(N)=O)cc2)nc2c1CCNC2` as the compound, how does the “Percent Effect” value read?
A: 101.5%

Q: With `Cc1ccoc1C(=O)N1CC[C@H]2OCC[C@@]2(COCc2ccncc2)C1` as the compound, how does the “Percent Effect” value read?
A: -2.681%

Q: For `CN(C1CCCC1)C(C)(C)C(=O)NCCS(C)(=O)=O`, which “Percent Effect” value is on record?
A: 3.461%

Q: How did the “Percent Effect” value turn out when `CC(=O)Nc1nc(C(=O)N2CCCC2Cn2cccn2)cs1` (configuration not stated) was run?
A: 136.5%

Q: `COCCN1C[C@H]2CC[C@@H]1CN(C(=O)CCc1c(C)nn(C)c1C)C2` was tested. Which “Percent Effect” value did it give?
A: 8.536%

Q: For `CSCCC(=O)N1CCCC(n2ccnc2)C1` (configuration not stated), which “Percent Effect” value is on record?
A: 98.51%

Q: How did the “Percent Effect” value turn out when `O=C(NCCNc1ccccn1)NC1CCCC1` was run?
A: 1.673%

Q: For `CN1C[C@]2(CC[C@@H](C(=O)O)CC2)Oc2ccccc2C1=O`, which “Percent Effect” value is on record?
A: 130.9%

Q: With `O=C(NCc1cccc2cccnc12)N1CCC(n2cncn2)CC1` as the compound, how does the “Percent Effect” value read?
A: -5.707%

Q: With `CC(=O)N1CCC(NC(C)c2cnn(-c3ccc(F)cc3F)c2C)CC1` (configuration not stated) as the compound, how does the “Percent Effect” value read?
A: -2.797%

Q: With `Cc1nnc(N2CCC(CNC(=O)OC(C)(C)C)CC2)c(C#N)c1C` as the compound, how does the “Percent Effect” value read?
A: -3.272%

Q: `FC(F)(F)COCCN1CCCC(c2noc(C3CC3)n2)C1` (configuration not stated) was tested. Which “Percent Effect” value did it give?
A: 7.435%

Q: Which “Percent Effect” value does the source give for `Cc1noc(C)c1CCC(=O)NC(C)c1nnc2n1CCC2` (configuration not stated) here?
A: -11.45%

Q: For `CCN(C(C)=O)c1nc(CN2CCCCC2Cn2cncn2)cs1` (configuration not stated), which “Percent Effect” value is on record?
A: 113.4%

Q: For `CCCc1cc(C(=O)NC(COC)c2ccnn2C)no1` (configuration not stated), which “Percent Effect” value is on record?
A: 98.08%

Q: `c1csc(N2CCN(Cc3nnnn3C3CC3)CC2)n1` was tested. Which “Percent Effect” value did it give?
A: -36.32%

Q: For `CCc1nc(C2CCCN(C(=O)c3c[nH]c(C(C)C)n3)C2)no1` (configuration not stated), which “Percent Effect” value is on record?
A: 7.02%

Q: How did the “Percent Effect” value turn out when `Cc1ccc(C(=O)N2CCN(CCCSCC#N)CC2)cc1F` was run?
A: 105.3%

Q: With `Cc1ccc(NC2(C(=O)NCCCc3c(C)n[nH]c3C)CCCC2)cc1` as the compound, how does the “Percent Effect” value read?
A: 12.56%

Q: How did the “Percent Effect” value turn out when `COCCn1cc(NCc2c[nH]nc2-c2ccc(OC)cc2)cn1` was run?
A: -43.6%

Q: `O=C(c1ccncc1F)N1CCOC(c2cccc(O)c2)C1` (configuration not stated) was tested. Which “Percent Effect” value did it give?
A: -9.281%

Q: How did the “Percent Effect” value turn out when `Cc1nc(C)n(CC2CCCN2CCCc2nc3ccccc3o2)n1` (configuration not stated) was run?
A: 115.5%

Q: Which “Percent Effect” value does the source give for `CCN(CC)[C@@H]1CN(C(=O)c2ccnnc2)[C@@H]2CCCO[C@H]12.O=C(O)C(F)(F)F` here?
A: -6.627%

Q: With `CCS(=O)(=O)NC[C@]12COC[C@H]1CN(Cc1ccsc1)C2.O=C(O)C(F)(F)F` as the compound, how does the “Percent Effect” value read?
A: -7.396%

— ChEMBL document CHEMBL3988442, “University of Dundee, Small-Polar-MMV Screening Library” (2021)
